Results filed as inconclusive are left out. Activity calls are given as the source filed them. Unless noted, calls come from the whole dose curve; as a rule, active = well fitted curve in the direction sought with a large enough effect in the repeat runs; inconclusive = weak or mixed curves; inactive = no such curve, though single readings can be large; an effect the other way counts as inactive or inconclusive.
Assays:
[1] = qHTS assay to identify aromatase inhibitors - cell viability counter screen (AID 743084);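 note: cells stimulated with testosterone during compound exposure; nearly all actives have a fitted effect of over 55% in size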
[2] = biological target: Aryl hydrocarbon receptor (Homo sapiens) (UniProt P35869); test: qHTS assay to identify small molecule that activate the aryl hydrocarbon receptor (AhR) signaling pathway (AID 743085);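 note: HG2L7.5c1 human HepG2 liver cells with stably integrated DRE-driven firefly reporter; series mostly up to about 70 µM; nearly all actives have a fitted effect of over 15% in size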
In short: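 Cell line HG2L7.5c1 (human hepatoma, 20× DRE-luc). Plated, 5 h 37C, compound/DMSO added, 24 h 37C. CellTiter-Fluor 30 min 37C → fluorescence; then ONE-Glo 30 min RT → luminescence.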

[3] = biological target: Peroxisome proliferator-activated receptor gamma (Homo sapiens) (UniProt P37231); test: qHTS assay to identify small molecule agonists of the peroxisome proliferator-activated receptor gamma (PPARg) signaling pathway (AID 743094; active = well fitted activation curve with a large enough effect in the signal ratio in the repeat runs, not every such curve was filed as active; the % refers to the signal ratio)
In short: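 Compounds dissolved in DMSO were added to PPARg UAS-bla HEK293H cells for 17 h at 37C, and reporter expression was quantified by fluorescence intensity after 1 h with LiveBLAzer B/G FRET substrate.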

[4] = qHTS assay to identify small molecule antagonists of the peroxisome proliferator-activated receptor gamma (PPARg) signaling pathway - cell viability counter screen (AID 743194); note: nearly all actives have a fitted effect of over 55% in size
In short: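 Viability was measured as CellTiter-Glo luminescence in GeneBLAzer PPARg UAS-bla HEK293H cells. These cells had been exposed 17 h at 37 C to compounds together with rosiglitazone at 50 nM final, with the beta-lactamase readout taken in the same wells.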

[5] = qHTS assay for small molecule agonists of the antioxidant response element (ARE) signaling pathway (AID 743202; active = well fitted activation curve with a large enough effect in the signal ratio in the repeat runs, not every such curve was filed as active; the % refers to the signal ratio; note: potency is the fitted concentration of half-maximal effect)
In short: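 An ARE-responsive beta-lactamase gene stably integrated in HepG2 cells serves as reporter. After 5 h plating and 16 h compound incubation at 37 C, fluorescence of the B/G FRET substrate was measured.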

[6] = qHTS assay for small molecule agonists of the antioxidant response element (ARE) signaling pathway - cell viability counter screen (AID 743203; calls by dose curve; note: nearly all actives have a fitted effect of over 55% in size; note: potency is the fitted concentration of half-maximal effect)
In short: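 Following 16 hrs of compound treatment at 37C, HepG2 cells with an ARE-controlled beta-lactamase gene were lysed with CellTiter-Glo. Luminescence was read after 30 min at room temperature.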

[7] = qHTS assay for small molecule activators of the heat shock response signaling pathway (AID 743210; active = well fitted activation curve with a large enough effect in the signal ratio in the repeat runs, with a control signal flat, not every such curve was filed as active; the % refers to the signal ratio;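 note: HeLa cells with beta-lactamase reporter driven by heat shock elements; series mostly up to about 63 µM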)
In short: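 In HSE-bla HeLa cells, 5 h compound incubation (37 C) precedes addition of LiveBLAzer B/G substrate; after 2.5 h at room temperature, fluorescence intensity indicates reporter induction.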

[8] = qHTS assay to identify small molecule agonists of the peroxisome proliferator-activated receptor delta (PPARd) signaling pathway - cell viability counter screen (AID 743211); note: nearly all actives have a fitted effect of over 55% in size; note: potency is the fitted concentration of half-maximal effect
In short: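 HEK293H PPARd-bla, 3000 cells/well; 5 h preincubation 37C/5% CO2; cpd in DMSO, 17 h 37C; B/G FRET substrate 2 h RT; CellTiter-Glo 30 min RT, luminescence.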

[9] = biological target: Peroxisome proliferator-activated receptor delta (Homo sapiens) (UniProt Q03181); test: qHTS assay to identify small molecule agonists of the peroxisome proliferator-activated receptor delta (PPARd) signaling pathway (AID 743212; calls by dose curve)
In short: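 HEK293H UAS-bla reporter cells, human PPARd system; compounds delivered in DMSO after 5 h plating, then at 37 C. Beta-lactamase FRET read, 2 h RT substrate step.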

[10] = qHTS assay to identify small molecule antagonists of the peroxisome proliferator-activated receptor delta (PPARd) signaling pathway - cell viability counter screen (AID 743213); note: nearly all actives have a fitted effect of over 50% in size; note: potency is the fitted concentration of half-maximal effect
In short: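 PPARd-bla HEK293H cells were treated with compounds plus agonist L165041 (300 nM final) for 17 h at 37 C. Viability was then read in the same wells by CellTiter-Glo luminescence after 30 min at room temperature.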

[11] = qHTS assay to identify small molecule agonists of the farnesoid-X-receptor (FXR) signaling pathway - cell viability counter screen (AID 743218); note: nearly all actives have a fitted effect of over 45% in size; note: potency is the fitted concentration of half-maximal effect
In short: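 Parallel cytotoxicity test: compound-treated (16 h, 37 C) HEK 293T FXR-bla reporter cells were lysed with CellTiter-Glo and luminescence recorded.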

[12] = biological target: Bile acid receptor (Homo sapiens) (UniProt Q96RI1); test: qHTS assay to identify small molecule agonists of the farnesoid-X-receptor (FXR) signaling pathway (AID 743220; active = well fitted activation curve with a large enough effect in the signal ratio in the repeat runs, not every such curve was filed as active; the % refers to the signal ratio)
In short: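 Beta-lactamase reporter under UAS control in GeneBLAzer FXR HEK 293T cells (5000/well) measured with LiveBLAzer FRET substrate after 2 h at room temperature. Compound exposure lasted 16 h at 37C.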

[13] = qHTS assay to identify small molecule antagonists of the farnesoid-X-receptor (FXR) signaling pathway - cell viability counter screen (AID 743221; active = well fitted cell-killing curve with a large enough effect in the repeat runs, not every such curve was filed as active; note: nearly all actives have a fitted effect of over 50% in size)
In short: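 Luminescence from CellTiter-Glo measures cytotoxicity in GeneBLAzer FXR-UAS-bla HEK 293T cells. Cells were exposed to compounds with 50 uM chenodeoxycholic acid (final) for 16 h at 37 C, in wells also used for the reporter readout.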

[14] = biological target: Vitamin D3 receptor (Homo sapiens) (UniProt P11473); test: qHTS assay to identify small molecule agonists of the vitamin D receptor (VDR) signaling pathway (AID 743222; calls by dose curve)
In short: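 In VDR-bla cells, compound-induced beta-lactamase expression is quantified by FRET substrate fluorescence. Treatment lasts 16 h at 37C; substrate develops 2 h at room temperature.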

[15] = biological target: Vitamin D3 receptor (Homo sapiens) (UniProt P11473); test: qHTS assay to identify small molecule antagonists of the vitamin D receptor (VDR) signaling pathway (AID 743223; active = well fitted inhibition curve with a large enough effect in the signal ratio in the repeat runs, not every such curve was filed as active; the % refers to the signal ratio)
In short: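 Antagonist mode uses 1alpha,25-dihydroxyvitamin D3 at 3 nM final as stimulus. VDR-bla cells receive compounds in DMSO, incubate 16 h at 37C, then a beta-lactamase FRET substrate for 2 h at room temperature before fluorescence measurement.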

[16] = qHTS assay to identify small molecule that activate the aryl hydrocarbon receptor (AhR) signaling pathway - cell viability counter screen (AID 743086); note: nearly all actives have a fitted effect of over 45% in size; note: potency is the fitted concentration of half-maximal effect
In short: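 Cytotoxicity counter screen: CellTiter-Fluor signal (30 min, 37 C) in 4000 HepG2 cells/well carrying the DRE-luciferase reporter, following 24 h compound exposure at 37 C.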

[17] = biological target: Peroxisome proliferator-activated receptor gamma (Homo sapiens) (UniProt P37231); test: qHTS assay to identify small molecule antagonists of the peroxisome proliferator-activated receptor gamma (PPARg) signaling pathway (AID 743191; calls by dose curve; note: series mostly up to about 63 µM; nearly all actives have a fitted effect of over 30% in size)
In short: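 Beta-lactamase reporter under UAS control in HEK293H PPARg-bla cells; compound treatment 17 h at 37C. Read-out: fluorescence intensity after 1 h room-temperature incubation with LiveBLAzer B/G FRET substrate.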

[18] = qHTS assay for small molecule activators of the heat shock response signaling pathway - cell viability counter screen (AID 743209); note: nearly all actives have a fitted effect of over 50% in size
In short: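 Readout: CellTiter-Glo luminescence, 30 min at room temperature. System: HSE-bla HeLa cells, 1500/well, plated overnight. Treatment: compounds in DMSO, 5 h at 37 C.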

[19] = biological target: Peroxisome proliferator-activated receptor delta (Homo sapiens) (UniProt Q03181); test: qHTS assay to identify small molecule antagonists of the peroxisome proliferator-activated receptor delta (PPARd) signaling pathway (AID 743215; active = well fitted inhibition curve with a large enough effect in the signal ratio in the repeat runs, not every such curve was filed as active; the % refers to the signal ratio;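 note: cells stimulated with agonist L165041 at 300 nM final during compound exposure; series mostly up to about 62 µM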)
In short: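 HEK293H UAS-bla, PPARd; agonist L165041 300 nM final with cpd in DMSO; 37 C 17 h; FRET substrate, RT 2 h; fluorescence intensity.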

Measured: Potency

Chain of Aryl hydrocarbon receptor (Homo sapiens) (P35869 whole entry, looked up): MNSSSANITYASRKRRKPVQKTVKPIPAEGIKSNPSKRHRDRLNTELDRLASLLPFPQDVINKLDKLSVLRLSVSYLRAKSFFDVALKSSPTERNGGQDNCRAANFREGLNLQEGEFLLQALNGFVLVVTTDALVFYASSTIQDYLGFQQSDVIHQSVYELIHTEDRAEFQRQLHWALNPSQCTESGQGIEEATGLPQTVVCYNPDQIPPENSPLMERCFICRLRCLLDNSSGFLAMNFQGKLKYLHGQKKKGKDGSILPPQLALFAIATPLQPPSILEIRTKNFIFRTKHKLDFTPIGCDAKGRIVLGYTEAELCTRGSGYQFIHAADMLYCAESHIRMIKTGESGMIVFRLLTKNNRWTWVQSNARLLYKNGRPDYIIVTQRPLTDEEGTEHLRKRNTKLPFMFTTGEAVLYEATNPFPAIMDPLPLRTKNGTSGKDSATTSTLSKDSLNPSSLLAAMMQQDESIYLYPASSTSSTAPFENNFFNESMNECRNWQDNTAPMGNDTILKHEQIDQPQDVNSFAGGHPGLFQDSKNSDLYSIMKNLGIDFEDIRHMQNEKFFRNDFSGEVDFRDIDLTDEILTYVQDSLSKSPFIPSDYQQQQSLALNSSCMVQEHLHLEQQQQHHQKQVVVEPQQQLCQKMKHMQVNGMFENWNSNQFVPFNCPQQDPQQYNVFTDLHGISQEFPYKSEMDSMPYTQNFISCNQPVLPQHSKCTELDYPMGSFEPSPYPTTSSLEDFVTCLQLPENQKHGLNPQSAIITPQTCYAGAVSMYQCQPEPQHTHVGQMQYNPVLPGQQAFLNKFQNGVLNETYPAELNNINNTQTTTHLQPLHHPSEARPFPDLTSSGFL
Chain of Peroxisome proliferator-activated receptor delta (Homo sapiens) (Q03181 whole entry, looked up): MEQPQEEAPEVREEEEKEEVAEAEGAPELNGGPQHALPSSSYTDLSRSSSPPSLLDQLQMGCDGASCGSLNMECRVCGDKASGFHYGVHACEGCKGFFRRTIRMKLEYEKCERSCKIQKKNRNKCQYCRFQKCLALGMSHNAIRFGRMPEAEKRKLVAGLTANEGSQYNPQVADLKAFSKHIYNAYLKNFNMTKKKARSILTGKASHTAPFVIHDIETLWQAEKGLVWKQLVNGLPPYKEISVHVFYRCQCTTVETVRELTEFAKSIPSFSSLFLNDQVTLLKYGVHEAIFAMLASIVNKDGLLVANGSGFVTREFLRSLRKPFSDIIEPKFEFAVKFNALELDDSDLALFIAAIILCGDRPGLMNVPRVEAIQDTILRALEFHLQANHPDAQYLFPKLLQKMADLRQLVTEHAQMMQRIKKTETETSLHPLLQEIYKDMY
Chain of Vitamin D3 receptor (Homo sapiens) (P11473 whole entry, looked up): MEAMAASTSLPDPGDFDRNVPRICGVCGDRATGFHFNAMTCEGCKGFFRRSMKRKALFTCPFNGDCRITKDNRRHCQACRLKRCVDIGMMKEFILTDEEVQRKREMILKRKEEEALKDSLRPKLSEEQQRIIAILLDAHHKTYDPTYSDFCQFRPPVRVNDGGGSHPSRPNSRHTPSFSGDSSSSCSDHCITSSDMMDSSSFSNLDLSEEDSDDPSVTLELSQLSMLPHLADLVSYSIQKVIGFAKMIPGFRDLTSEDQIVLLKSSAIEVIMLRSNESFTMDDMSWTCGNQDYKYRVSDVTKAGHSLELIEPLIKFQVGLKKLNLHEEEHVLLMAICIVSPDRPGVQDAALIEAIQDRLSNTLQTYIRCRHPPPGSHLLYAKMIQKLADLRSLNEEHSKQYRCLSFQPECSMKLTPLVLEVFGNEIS
Chain of Peroxisome proliferator-activated receptor gamma (Homo sapiens) (P37231 whole entry, looked up): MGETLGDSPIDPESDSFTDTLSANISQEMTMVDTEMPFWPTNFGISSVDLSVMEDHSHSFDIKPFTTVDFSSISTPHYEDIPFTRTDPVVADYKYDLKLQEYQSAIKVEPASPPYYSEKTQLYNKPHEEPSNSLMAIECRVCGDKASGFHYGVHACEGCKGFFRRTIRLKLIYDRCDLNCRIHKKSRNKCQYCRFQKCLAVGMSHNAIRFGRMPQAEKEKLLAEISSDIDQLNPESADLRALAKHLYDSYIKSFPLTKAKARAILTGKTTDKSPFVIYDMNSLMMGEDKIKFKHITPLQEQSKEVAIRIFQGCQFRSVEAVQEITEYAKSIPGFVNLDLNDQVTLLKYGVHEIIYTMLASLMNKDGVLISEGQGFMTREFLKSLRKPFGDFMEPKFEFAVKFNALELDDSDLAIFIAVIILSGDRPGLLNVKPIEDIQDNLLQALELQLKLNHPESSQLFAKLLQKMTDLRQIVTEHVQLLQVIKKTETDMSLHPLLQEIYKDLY
Chain of Bile acid receptor (Homo sapiens) (Q96RI1 whole entry, looked up): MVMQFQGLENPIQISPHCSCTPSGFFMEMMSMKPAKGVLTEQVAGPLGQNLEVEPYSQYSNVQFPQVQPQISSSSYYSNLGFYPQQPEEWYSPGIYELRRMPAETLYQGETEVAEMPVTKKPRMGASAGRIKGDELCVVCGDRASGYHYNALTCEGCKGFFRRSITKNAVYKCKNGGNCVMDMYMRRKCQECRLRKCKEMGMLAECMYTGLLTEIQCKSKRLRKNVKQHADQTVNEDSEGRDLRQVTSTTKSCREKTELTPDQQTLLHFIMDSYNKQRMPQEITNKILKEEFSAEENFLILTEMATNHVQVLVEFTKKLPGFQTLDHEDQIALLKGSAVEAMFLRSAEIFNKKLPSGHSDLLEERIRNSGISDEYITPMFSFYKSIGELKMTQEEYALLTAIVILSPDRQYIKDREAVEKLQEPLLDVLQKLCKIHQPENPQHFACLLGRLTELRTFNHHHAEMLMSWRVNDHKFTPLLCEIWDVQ

CO[Si](C)(OC)OC
inactive: [1] | [2] | [3] | [4] | [5] | [6] | [7] | [8] | [9] | [10] | [11] | [12] | [13] | [14] | [15]

C=CCOC(=O)/C=C\C(=O)OCC=C
inactive: [1] | [2] | [3] | [4] | [8] | [9] | [11] | [12] | [13]
active: [5] 27.8 µM

CC(CCc1ccc2c(c1)OCO2)NN (stereo not drawn)
inactive: [1] | [16] | [3] | [17] | [4] | [6] | [7] | [8] | [9] | [10] | [11] | [13]

COc1cc2c(N3CCN(C(=O)Nc4ccc(OC(C)C)cc4)CC3)ncnc2cc1OCCCN1CCCCC1
inactive: [1] | [3] | [17] | [4] | [6] | [7] | [14]
active: [16] 23.7 µM

CC(=O)Nc1ccccc1C
inactive: [1] | [16] | [3] | [17] | [4] | [18] | [7] | [8] | [9] | [19] | [11]

CN1CCN(CCCN2c3ccccc3Sc3ccc(S(=O)(=O)N(C)C)cc32)CC1
active: [6] 26.6 µM | [8] 26.6 µM | [10] 26.6 µM | [11] 29.8 µM
inactive: [1] | [2] | [7]
